Measurements: PubChem BioAssay AID687014 (The Scripps Research Institute Molecular Screening Center, 2013)
Screen size: about 370,000 compounds; about 6,800 (1.8%) were called active. The list comes from a sample in which actives are over-represented; it also holds similar structures and randomly drawn compounds. Values without a mark were called inactive.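 Rule for the calls: active = activation above a cutoff set at the mean of all screened compounds plus 3 SD (cut at about 10% in these data); inactive = the rest.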

tested on: Nuclear hormone receptor DAF-12 (Heterodera glycines), GAL4 fusion; assay: H. glycines DAF-12 receptor agonists, primary screen, cell-based, luminescence, HEK293, GAL4 fusion, UAS-luciferase (AID 687014); conditions: HEK293 GAL4-hgDAF12 UAS-luciferase reporter, agonist luminescence; at 6.8 µM; active compounds read high; normalized to butyrate control;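 note: 0% = DMSO wells and 100% = sodium butyrate wells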

Row | SMILES | activation
1 | Cc1cc(N)n2nc(-c3ccc(C(C)(C)C)cc3)cc2n1 | 20% (active)
2 | O=C(N/N=C/c1ccc(O)c(O)c1)C1c2ccccc2Oc2ccccc21 | -0.99%
3 | CCC1([N+](=O)[O-])COC(c2ccc(C(C)C)cc2)OC1 (configuration not stated) | 12.9% (active)
4 | Cc1ccc(C(=O)NCC(=O)OCC(=O)Nc2cccc(S(=O)(=O)N3CCCC3)c2)cc1C | 0.26%
5 | O=C(NC1CCCC1)c1cc(-c2ccccc2)on1 | 36.2% (active)
6 | COC(=O)[C@]12C[C@H](CC(=O)NCc3ccccc3)C(=O)N(CCC3=CCCCC3)C1=C[C@H](C(C)C)O[C@@H]2C1CC1 | 2%
7 | CC(C)C(=O)Nc1ccc2c(c1)oc1ccccc12 | 12.2% (active)
8 | O=C(CSc1nc2ccccc2c(=O)n1Cc1ccc(F)cc1)NCC1CCCO1 (configuration not stated) | 0.43%
9 | Brc1ccccc1C1N=C(c2ccccc2)NO1 (configuration not stated) | 20.2% (active)
10 | C/C(CC(=O)NC(C)(C)C)=N\NC(=O)c1ccco1 | 12.8% (active)
11 | c1ccc(Cc2c(-c3ccco3)nc3c4ccccc4ccn23)cc1 | 22.7% (active)
12 | C=CCN1C(=O)[C@@H](CC(=O)NCCCCc2ccccc2)[C@]2(C(=O)OCC)CCCCC/C=C/12 | 2.01%
13 | O=C(Nc1ccccc1F)c1ccc(S(=O)(=O)N2CCCCCC2)cc1 | 4.61%
14 | COc1cccc(C(=O)Nc2nnc(S(=O)(=O)N3CCOCC3)s2)c1 | 3.2%
15 | COc1ccc(Cn2ccc3ccc(-c4ccc5ccn(Cc6ccccc6C)c5c4)cc32)cc1 | 8.22%
16 | COc1ccc(-n2c(SCC(=O)Nc3ccccc3-c3ccccc3)nnc2-c2cccnc2)cc1 | 0.21%
17 | O=c1[nH]c(CCl)nc2cc(-c3ccc(Cl)cc3)sc12 | 12.9% (active)
18 | O=C(NCCOc1ccccc1)c1ccccc1 | 14.6% (active)
19 | O=C(CCCCCN1C(=O)C2C3C=CC(C3)C2C1=O)Nc1ccccn1 (configuration not stated) | 2.03%
20 | COCC1CCCN(Cc2nc(-c3ccc4c(c3)OCO4)no2)C1 (configuration not stated) | 6.75%
21 | COC(=O)c1ccc(NC(=S)Nc2cccc(C)n2)cc1 | 1.63%
22 | O=C(Nc1ccc(Br)cc1)OCCN1C(=O)CCC12CCC(c1ccccc1)CC2 (configuration not stated) | -0.22%

Row | SMILES | activation
23 | CC(C)CNC(=O)OCc1cn(Cc2ccc(F)cc2)nn1 | 0.8%
24 | C[C@@H]1ON(C)[C@H]2C[C@H]3c4cc(N5CCOCC5)ccc4CCN3C[C@@H]12 | -4.54%
25 | COC(=O)[C@]12C[C@H](CC(=O)NCC34CC5CC(CC(C5)C3)C4)C(=O)N(Cc3ccc(Cl)cc3Cl)C1=C[C@H](COCc1ccccc1)O[C@@H]2C | 1.95%
26 | O=C(N[C@H](C(=O)N1CCC[C@H]1C(=O)NCCc1ccccc1Cl)c1ccccc1)c1ccccc1 | -3.35%
27 | Cc1ccc(NC(=O)CNCc2ccccn2)cc1S(=O)(=O)N(C)C | 3.01%
28 | Cc1ccsc1C(=O)N/N=C/c1ccc([N+](=O)[O-])cc1 | 13.9% (active)
29 | CCOC(=O)C1=C(C(=O)OCC)C2N(Cc3ccc(C#N)cc3)c3ccccc3[C@@]23C[C@@H](C(=O)OC)N(S(=O)(=O)c2ccc(F)cc2)C3=N1 (some centres not stated) | 2.34%
30 | COc1ccc(OC)c(CNC(=O)CCc2nc(-c3cccs3)no2)c1 | -2.24%
31 | O=C(CCc1ccccc1F)N1CCN(c2ccccc2)CC1 | 0.77%
32 | COc1ccc(CSc2nnc(-c3cccc(C)c3)n2C)cc1 | -0.32%
33 | C/C(=N/O)c1ccc(N2C(=O)C3C4C=CC(C3C2=O)C2C3C(=O)N(c5ccc(/C(C)=N/O)cc5)C(=O)C3C42)cc1 (configuration not stated) | -2.43%
34 | CSc1ccc(Oc2cccc3c2S(=O)(=O)N([C@H](C)c2ccccc2)C[C@@H](COCc2ccccc2)O3)cc1C | 1.48%
35 | CCc1cc(C(=O)Nc2nnc(C3CC3)s2)sc1C | 1.89%
36 | COc1ccc(Sc2ccc(NC(=O)c3cccc(Cl)c3)cc2C#N)cc1 | 0.58%
37 | O=C(NC(=S)NC1CCS(=O)(=O)C1)c1cccc([N+](=O)[O-])c1 (configuration not stated) | 3.84%
38 | COC(C(=O)Nc1ccc(S(=O)(=O)Nc2ccc(C)c(C)c2)cc1)c1ccccc1 (configuration not stated) | -3.51%
39 | CCCCOc1ccc(-c2nnc(-c3ccco3)o2)cc1 | 11.3% (active)
40 | O=C(COC(=O)c1ccc(O)cc1O)NNC(=O)c1cccs1 | 0.57%
41 | O=C(NCC1CC1)c1onc(CSc2ccccc2)c1C(=O)NCC1CC1 | 1.09%
42 | CCc1ccc(CN2C(=O)c3ccccc3C2C(=O)NCC2CCCO2)cc1 (configuration not stated) | 0.15%
43 | CC(C)=CCc1c(O)c(CC=C(C)C)c2occ(-c3ccc(O)cc3)c(=O)c2c1O | 1.09%
44 | C/C(=N\NC(=S)Nc1ccc(C)cc1)c1cc2ccccc2o1 | 0.54%

Row | SMILES | activation
45 | COc1cc(/C=C/C(=O)n2cnc3ccccc32)cc(OC)c1OC | -6.48%
46 | c1ccc(-c2csc(N3CCc4ccccc4C3)n2)cc1 | 4.55%
47 | COc1cccc(-c2nc(CS(=O)(=O)CC(=O)NCCc3ccc(OC)c(OC)c3)c(C)o2)c1 | 0.2%
48 | C[C@@H]1COc2cccc(N3CCCC3)c2S(=O)(=O)N1C | 2.34%
49 | CCN(CC)S(=O)(=O)c1cc(C(=O)Nc2ccccn2)ccc1C | 12.3% (active)
50 | NS(=O)(=O)c1ccc(CCNC(=O)CNC(=O)Cc2ccccc2)cc1 | 0.79%
51 | CCOc1ccccc1/C=N/Nc1nc2ccccc2o1 | 10.6% (active)
52 | O=C(Nc1cccc(Cl)c1N1CCOCC1)c1ccc2c(c1)OCCO2 | -1.47%
53 | COC(=O)C1=C(C)N(Cc2cccc(C(F)(F)F)c2)C(=NCc2ccccc2)NC1c1ccc(Cl)cc1 (configuration not stated) | 4.18%
54 | C[C@@H]1CN([C@H](C)CO)S(=O)(=O)c2ccc(C#C[C@@H](C)O)cc2O[C@@H]1CN(C)Cc1ccc(-c2ccccc2)cc1 | 2.28%
55 | Cc1cccc(NC(=O)c2cccc(C(=O)Nc3cccc(C)c3C)n2)c1C | -1.93%
56 | O=C1NC[C@H](CCCCN2C[C@H](Cc3ccccc3)N(Cc3ccccc3)C(=O)C2=O)N(CCc2ccc(O)cc2)C1=O | 0.18%
57 | OC(c1ccccc1)(c1ccccc1)C1CCN(CCCOc2ccc(-c3ccsc3)cc2)CC1 | -3.48%
58 | O=C(CSc1nnc(COc2ccccc2)n1-c1ccc(Cl)cc1)Nc1ccc2c(c1)OCO2 | -1.26%
59 | O=c1oc(-c2ccccc2NS(=O)(=O)c2ccc(Cl)cc2)nc2ccccc12 | 0.61%
60 | COc1ccc(Cn2cc(COC(=O)N(C)Cc3ccccc3)nn2)cc1 | 2.67%
61 | Clc1cccc2c1C1CC2CCN1Cc1ccccc1 (configuration not stated) | 0.38%
62 | Nc1nc2cc(Cl)ccc2n1N | 0.42%
63 | COc1ccc(S(=O)(=O)Nc2ccc3c(c2)C(=O)N([C@H](C)CO)C[C@H](C)[C@@H](CN(C)C)OCCCC[C@H](C)O3)cc1 | -1.86%
64 | CCN(C(=O)CSc1ncnc2c1cnn2-c1ccccc1)C1CCS(=O)(=O)C1 (configuration not stated) | 1.12%
65 | Cc1ccccc1Nc1nc(N)nc(CN2CCN(c3ccccn3)CC2)n1 | -1.77%
66 | CNC(=O)c1sc(Nc2ccc(OCc3ccccc3)cc2)nc1C | -1.9%

Row | SMILES | activation
67 | CCCN(C(=O)CSc1nnc(N)s1)c1c(N)n(Cc2ccccc2)c(=O)[nH]c1=O | -3.79%
68 | O=C(CSc1nc2sc3c(c2c(=O)n1-c1ccccc1)CCCC3)NN=Cc1ccc(OCc2ccccc2)cc1 | 4.38%
69 | COC(=O)c1ccccc1-n1cc(COC(=O)NCCc2ccccc2)nn1 | 0.71%
70 | O=C(NCCCn1ccnc1)c1cc(-c2ccccc2)on1 | 46% (active)
71 | O=C(NC1CC1)c1ccc(-c2ccccc2)cc1 | 9.69%
72 | O=C(CCCOc1ccccc1)NNC(=O)c1ccc(Cl)cc1 | -0.32%
73 | CC(=O)c1cc(C#N)c(N2CC(C)OC(C)C2)nc1C (configuration not stated) | 0.39%
74 | COc1ccc(C(=O)N/N=C(\C)CC(=O)Nc2ccc(Cl)cn2)cc1 | 0.32%
75 | Cc1nonc1NC(=O)c1oc2ccccc2c1C | 4.37%
76 | CCN(c1cccc(C)c1)S(=O)(=O)c1ccc(-c2coc(C)n2)cc1 | -2.39%
77 | CCc1c(C)nc2cc(C)[nH]n2c1=O | -1.41%
78 | CCc1ccccc1S(=O)(=O)Cc1ccc(C(=O)NCCc2ccccc2)o1 | -1.29%
79 | CN(C)c1ccc(-c2nnc(-c3cccnc3)o2)cc1 | 10.8% (active)
80 | COc1ccc(C(=O)Nc2nncs2)c(OC)c1 | 10.4% (active)
81 | O=C(c1cccs1)N1CCCC(c2nc(-c3ccc(F)cc3)no2)C1 (configuration not stated) | 3.47%
82 | Cc1cc(C)c(S(=O)(=O)N2CCC(C(=O)OCc3c(C)noc3C)CC2)c(C)c1 | 1.53%
83 | CC(C)(C)C1CCC(=NNC(=O)c2ccc(Br)o2)CC1 (configuration not stated) | 11.6% (active)
84 | O=C(NC1CCCC1)C1CSCCS(=O)(=O)N1Cc1ccccc1 (configuration not stated) | 2.17%
85 | Oc1ccc(-c2cccc(-c3ccc(O)cc3)c2)cc1 | 7.62%
86 | COC(=O)c1cccc(Cn2ccc3ccc(-c4ccc5ccn(C(=O)C6CCCCC6)c5c4)cc32)c1 | 3.04%
87 | CCOc1ccc(OCc2ccc(C(=O)N(C)c3ccccc3)o2)cc1 | -0.02%
